Results filed as inconclusive are left out. The source made the active and inactive calls. How the source made its calls, unless noted: active means hit-call score of the fitted dose curve at least 0.9, where 1 is the maximum; inactive means score below 0.9.

Experiment [1] is described as follows: ATG_TCF_b_cat_CIS: Attagene CIS-FACTORIAL HepG2 Assay for human T-Cell-Factor with beta-catenin (TCF/b-cat) (AID 2282965). The settings on record: HepG2 TCF/beta-catenin cis-reporter transcription, actives raise or lower the signal. A digest of the protocol: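 HepG2 cells transiently transfected with cis-promoter-driven multiplexed reporter units; reporter mRNA measured 24 h after dosing by RT-PCR, FAM labelling, HpaI digestion and capillary electrophoresis. Bidirectional fitting relative to DMSO baseline.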

Experiment [2] is described as follows: ATG_TAL_CIS: Attagene CIS-FACTORIAL HepG2 Assay for human TAL Basal Promoter (AID 2282966).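 Further: background control endpoint measuring basal TAL promoter reporter mRNA not a specific factor.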 The conditions noted are these: HepG2 Attagene cis-factorial TAL promoter reporter; actives raise or lower the signal. A digest of the protocol: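 Fluorescence of labelled reporter cDNA fragments, resolved by capillary electrophoresis, gave the readout. Human HepG2 liver cells carried transiently transfected cis-element reporter units and were treated for 24 hours; activity was fitted bidirectionally against DMSO.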

Experiment [3] in a line: ATG_TGFb_CIS: Attagene CIS-FACTORIAL HepG2 Assay for human Transforming Growth Factor (TGF) (AID 2282967). The conditions noted are these: HepG2 Attagene CIS TGFb reporter, mRNA transcription; actives raise or lower the signal. A digest of the protocol: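 Cells were dosed for 24 hours, after which total RNA was reverse-transcribed and reporter sequences amplified, labeled and sized by capillary electrophoresis. Activity was fitted in both directions against DMSO.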

Experiment [4] is described as follows: ATG_VDRE_CIS: Attagene CIS-FACTORIAL HepG2 Assay for human Vitamin D Receptor Element (VDRE) (AID 2282968). The conditions noted are these: HepG2 VDRE cis-reporter transcription, actives raise or lower the signal. A digest of the protocol: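 Transiently transfected HepG2 cells carrying cis-regulated reporter transcription units were exposed for 24 h. Reporter mRNA was measured by RT-PCR with fluorescent labelling and capillary electrophoresis, and fitted in both directions against DMSO.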

Experiment [5] deals with Nuclear receptor subfamily 1 group I member 3 (Homo sapiens) (UniProt Q14994). As to the kind of experiment: ATG_CAR_TRANS: Attagene TRANS-FACTORIAL HepG2 Assay for human Constitutive Androstane Receptor (CAR) (AID 2282969; active means hit-call score of the fitted dose curve at least 0.9, where 1 is the maximum;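 further: activators raise reporter mRNA above DMSO so AC50 marks induction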). The settings on record: HepG2 Attagene TRANS-FACTORIAL CAR reporter. A digest of the protocol: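 HepG2 cells transiently transfected with GAL4-UAS reporter units; TRANS format reads activity of exogenous chimeric NR-Gal4 protein. After 24 h dosing, reporter mRNA quantified by RT-PCR, 6-FAM labelling and capillary electrophoresis; gain of signal fitted against DMSO.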

The target in experiment [6] is Steroid hormone receptor ERR1 (Homo sapiens) (UniProt P11474). Briefly: ATG_ERRa_TRANS: Attagene TRANS-FACTORIAL HepG2 Assay for human Estrogen-Related Receptor alpha (ERRa) (AID 2282971; active means hit-call score of the fitted dose curve at least 0.9, where 1 is the maximum). The conditions noted are these: HepG2 Attagene TRANS reporter, ERRa transactivation. A digest of the protocol: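 Reporter transcript induction was quantified by RT-PCR and capillary electrophoresis of FAM-labelled, HpaI-cut products after 24 h treatment of HepG2 cells carrying transiently transfected GAL4-UAS reporter units and an exogenous ERRa-Gal4 fusion; activity scored as increase over DMSO.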

Experiment [7] has as its target X-box-binding protein 1 (Homo sapiens) (UniProt P17861). As to the kind of experiment: ATG_Xbp1_CIS: Attagene CIS-FACTORIAL HepG2 Assay for human X-box Binding Protein 1 (XBP1) (AID 2282972). The settings on record: HepG2 XBP1 cis-element reporter, Attagene multiplex; actives raise or lower the signal. A digest of the protocol: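 HepG2 cells transiently transfected with multiple cis-element reporter units report endogenous TF activity; 24 h exposure, then reporter mRNA measured by RT-PCR, 6-FAM labelling, HpaI digestion and capillary electrophoresis. Bidirectional fitting versus DMSO.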

Experiment [8] can be described thus: ATG_GAL4_TRANS: Attagene TRANS-FACTORIAL HepG2 Assay for GAL4 (Internal Marker) (AID 2282976; active means hit-call score of the fitted dose curve at least 0.9, where 1 is the maximum). The settings on record: HepG2 Attagene TRANS GAL4 internal marker reporter. A digest of the protocol:
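First, HepG2 cells were transfected with reporter units under GAL4-UAS control. Next, they were treated with chemical for 24 h. Finally, RNA was reverse-transcribed, PCR-amplified, FAM-labelled and resolved by capillary electrophoresis, with induction scored against DMSO.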

For experiment [9], the target named is Estrogen receptor (Homo sapiens) (UniProt P03372). As to the kind of experiment: ATG_ERa_TRANS: Attagene TRANS-FACTORIAL HepG2 Assay for human Estrogen Receptor alpha (ERa) (AID 2282970; active means hit-call score of the fitted dose curve at least 0.9, where 1 is the maximum). The conditions noted are these: HepG2 Attagene TRANS ERa GAL4 reporter, mRNA. A digest of the protocol: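 Human liver HepG2, transient transfection of multiple GAL4-UAS reporter units; TRANS format (exogenous NR-Gal4 chimera). 24 h dosing. Readout: reporter mRNA, RT-PCR, 6-FAM primer extension, HpaI digest, capillary electrophoresis. Positive direction vs DMSO.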

A short description of experiment [10]: ATG_M_19_TRANS: Attagene TRANS-FACTORIAL HepG2 Assay for M19 Transcription Factor (Internal Marker) (AID 2282974; active means hit-call score of the fitted dose curve at least 0.9, where 1 is the maximum). The conditions noted are these: HepG2 Attagene TRANS-FACTORIAL M19 internal marker reporter. A digest of the protocol: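 Transfected HepG2 (GAL4-UAS MRTUs), 24 h compound, TriZol RNA, DNase-treated RT, reporter PCR, FAM label, HpaI digest, CE fluorescence; gain vs DMSO.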

Chain of X-box-binding protein 1 (Homo sapiens) (P17861 whole entry, looked up): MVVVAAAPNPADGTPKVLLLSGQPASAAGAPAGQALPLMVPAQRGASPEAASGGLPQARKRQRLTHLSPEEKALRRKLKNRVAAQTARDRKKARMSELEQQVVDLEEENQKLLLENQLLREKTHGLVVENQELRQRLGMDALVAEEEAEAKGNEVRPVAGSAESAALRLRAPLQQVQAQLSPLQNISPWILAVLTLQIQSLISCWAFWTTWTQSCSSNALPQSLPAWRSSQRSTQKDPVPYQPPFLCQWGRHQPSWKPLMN
Chain of Nuclear receptor subfamily 1 group I member 3 (Homo sapiens) (Q14994 whole entry, looked up, the tested form may be a part): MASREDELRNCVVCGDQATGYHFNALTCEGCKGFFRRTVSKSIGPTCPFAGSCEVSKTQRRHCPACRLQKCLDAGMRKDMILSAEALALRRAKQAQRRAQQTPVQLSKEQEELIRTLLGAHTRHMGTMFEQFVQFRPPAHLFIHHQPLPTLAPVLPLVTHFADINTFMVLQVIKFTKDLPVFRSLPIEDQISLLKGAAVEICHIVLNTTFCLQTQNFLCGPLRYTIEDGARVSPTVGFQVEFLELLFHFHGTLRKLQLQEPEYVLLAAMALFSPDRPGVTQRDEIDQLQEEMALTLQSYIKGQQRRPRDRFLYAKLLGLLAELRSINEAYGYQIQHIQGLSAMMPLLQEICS
Chain of Estrogen receptor (Homo sapiens) (P03372 whole entry, looked up, the tested form may be a part): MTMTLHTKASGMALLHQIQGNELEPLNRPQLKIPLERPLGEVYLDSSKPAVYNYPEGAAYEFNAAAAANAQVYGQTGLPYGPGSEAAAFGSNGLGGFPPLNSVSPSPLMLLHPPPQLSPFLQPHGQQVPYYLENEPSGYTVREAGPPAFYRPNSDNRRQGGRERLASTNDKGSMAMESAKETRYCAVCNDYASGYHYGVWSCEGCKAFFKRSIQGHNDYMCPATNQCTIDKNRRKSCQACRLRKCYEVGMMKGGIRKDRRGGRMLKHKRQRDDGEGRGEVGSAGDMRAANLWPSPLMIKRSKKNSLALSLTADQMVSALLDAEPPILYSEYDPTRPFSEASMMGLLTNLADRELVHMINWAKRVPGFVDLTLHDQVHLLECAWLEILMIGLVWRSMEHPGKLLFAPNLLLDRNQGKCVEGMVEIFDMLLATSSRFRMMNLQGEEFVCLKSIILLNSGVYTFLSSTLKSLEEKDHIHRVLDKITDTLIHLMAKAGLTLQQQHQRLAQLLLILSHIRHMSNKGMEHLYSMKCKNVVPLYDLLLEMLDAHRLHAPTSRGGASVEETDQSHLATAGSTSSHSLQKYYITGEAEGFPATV
Chain of Steroid hormone receptor ERR1 (Homo sapiens) (P11474 whole entry, looked up, the tested form may be a part): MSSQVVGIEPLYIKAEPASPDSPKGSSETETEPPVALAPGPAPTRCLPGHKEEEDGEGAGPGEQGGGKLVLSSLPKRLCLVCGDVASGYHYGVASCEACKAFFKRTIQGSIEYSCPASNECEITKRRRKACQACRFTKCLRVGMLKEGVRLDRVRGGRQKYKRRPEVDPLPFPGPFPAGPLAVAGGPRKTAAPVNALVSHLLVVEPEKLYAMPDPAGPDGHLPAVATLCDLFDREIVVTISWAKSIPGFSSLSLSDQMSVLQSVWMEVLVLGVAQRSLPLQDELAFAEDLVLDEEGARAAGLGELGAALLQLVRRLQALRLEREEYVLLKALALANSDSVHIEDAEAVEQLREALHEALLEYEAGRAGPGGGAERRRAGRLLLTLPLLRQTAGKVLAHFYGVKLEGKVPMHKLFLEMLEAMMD

In the case of `COc1ccc(OC)cc1`, the call in experiment [1], in experiment [2], in experiment [3], in experiment [4], in [5] and in experiment [6] was inactive. For the same compound, the compound was classed as inactive in experiment [7] and in [8].

On to `CCC(C)(CCCC(C)C)OC(C)=O` (stereo not drawn), for which the compound was classed as inactive in experiment [1], in [2], in experiment [3], in experiment [4], in experiment [5] and in experiment [9]. Besides, the result in experiment [7], in [10] and in [8] was inactive.

Turning to `CCC(CC)CO`, the compound was called inactive in experiment [1], in [2], in experiment [3], in [4], in experiment [5] and in [9]. Further, the compound was called inactive in [7] and in experiment [8].

On to `COC(=O)C(C)Oc1ccc(Oc2ncc(C(F)(F)F)cc2Cl)cc1` (stereo not drawn), for which the compound was called inactive in experiment [1], in experiment [2], in [5], in experiment [9], in experiment [7] and in [8]. The AC50 in experiment [3] is 133 µM (active); in experiment [4], 42.8 µM (active).

As to `CC(=O)CCC(=O)O`, the compound was classed as inactive in experiment [1], in experiment [2], in [3], in [4], in experiment [5] and in experiment [7]. The compound was called inactive in [10].

For the compound `CC(C)C(=O)OCC=Cc1ccccc1`, the compound was classed as inactive in experiment [1], in experiment [2], in [3], in experiment [4], in experiment [5] and in experiment [9]. The compound was classed as inactive in experiment [7] and in experiment [10].

For the compound `CCCCCCCCSCc1cc(C)c(O)c(CSCCCCCCCC)c1`, the result in experiment [1], in experiment [2], in experiment [3], in [4], in experiment [5] and in experiment [9] was inactive. Further, the outcome in [7] and in experiment [8] was inactive.

Take `CC(=O)OC(C)(C)C1CC=C(C)CC1` (stereo not drawn): the result in [1], in experiment [2], in experiment [3], in experiment [4], in experiment [5] and in experiment [7] was inactive. The compound was classed as inactive in experiment [10] and in experiment [8]. Further, the AC50 in [9] was 61.7 µM (active).

Take `CCCO[Si](OCCC)(OCCC)OCCC`: the call in experiment [1], in experiment [2], in [3], in [4], in experiment [5] and in [9] was inactive. Further, the outcome in [7], in [10] and in experiment [8] was inactive.

For `NC(=O)c1cnccn1`, the compound was called inactive in experiment [1], in experiment [2], in [3], in experiment [4], in experiment [5] and in [9]. Also, the result in experiment [7] and in experiment [8] was inactive.

For the compound `C1COCO1`, the call in experiment [1], in experiment [2], in experiment [3], in [4], in experiment [9] and in experiment [6] was inactive. The compound was called inactive in experiment [7].

On to `CCOCC(C)O` (stereo not drawn), for which the outcome in experiment [1], in [2], in experiment [3], in experiment [4], in [9] and in experiment [6] was inactive. Besides, the compound was classed as inactive in experiment [7] and in experiment [10].

With `CCCCC/C=C\C=C\C(=O)OCC`, the result in experiment [1], in experiment [2], in experiment [4] and in experiment [9] was inactive. Besides, the concentration at half-maximal activity (AC50) in experiment [3] is 74.2 µM (active); in [7], 61.1 µM (active).

Turning to `CCCCCCCCCCOC(=O)c1ccccc1C(=O)OCCCCCCCC`, the compound was called inactive in experiment [1], in [2], in experiment [3], in experiment [4], in experiment [5] and in [7]. Moreover, the compound was classed as inactive in [8].

As for `CCC(C)C1CCCCC1=O` (stereo not drawn), the compound was called inactive in [1], in [2], in experiment [3], in experiment [4], in [9] and in experiment [6]. Further, the outcome in experiment [7], in experiment [10] and in experiment [8] was inactive.

As to `O=S1(=O)CC(Cl)(Cl)C(Cl)(Cl)C1`, the compound was classed as inactive in [1], in [2], in [3], in [9], in [6] and in experiment [7]. In addition, in experiment [10], the compound was called inactive. For the same compound, the AC50 in experiment [4] is 3.71 µM (active).

In the case of `CC(C)COC(=O)c1ccccc1`, the call in experiment [1], in experiment [2], in experiment [3], in experiment [4], in experiment [9] and in experiment [7] was inactive.

Turning to `O=C1OC2(c3ccc(O)cc3Oc3cc(O)ccc32)c2ccccc21`, the result in experiment [1], in experiment [2], in experiment [3], in experiment [4] and in [7] was inactive. For the same compound, the AC50 in experiment [9] was 27.7 µM (active).

For the compound `CCCCCCCCCOS(=O)(=O)O`, the compound was classed as inactive in [1], in [2], in experiment [3], in experiment [4] and in experiment [7]. Further, the AC50 in experiment [9] was 20.1 µM (active).

For the compound `CC(C)(C)c1cccc(O)c1`, the call in experiment [1], in experiment [2], in [3] and in [7] was inactive. The AC50 in [4] is 28.1 µM (active); in [9], 14.7 µM (active).

Consider `c1coc(CNc2ncnc3nc[nH]c23)c1`, for which the call in [1], in experiment [2], in experiment [3], in [4], in [9] and in [7] was inactive.

For the compound `CC(C)(C)C1CCC(O)CC1` (stereo not drawn), the compound was classed as inactive in [1], in [2], in experiment [3], in experiment [4] and in [7]. The half-maximal activity concentration (AC50) in experiment [9] is 29.2 µM (active).

Regarding `C/C=C(\C)C(=O)OC/C=C(\C)CCC=C(C)C`, the compound was called inactive in experiment [1], in experiment [2], in [3], in experiment [4], in experiment [9] and in experiment [7].

Turning to `CC(C)CCCC(C)(C)O`, the compound was called inactive in experiment [1], in [2], in [3], in experiment [4], in experiment [5] and in experiment [7]. For the same compound, the result in experiment [10] and in experiment [8] was inactive.

As for `OC[C@@H](O)[C@H](O)[C@@H](O)[C@@H](O)CO`, the compound was classed as inactive in [1], in experiment [2], in experiment [3], in experiment [4], in experiment [6] and in experiment [7]. Moreover, the compound was classed as inactive in experiment [10]. Further, the AC50 in [9] is 13.8 µM (active).

In the case of `CCCCN(CCCC)CCCCCCN(CCCC)CCCC`, the compound was classed as inactive in [1], in experiment [2], in experiment [3], in experiment [4], in experiment [5] and in experiment [7]. In addition, in experiment [10], the call was inactive.

Take `NNC(=O)OCc1ccccc1`: the compound was classed as inactive in experiment [1], in experiment [2], in experiment [3], in experiment [4], in experiment [9] and in experiment [6]. Further, the compound was called inactive in experiment [7], in experiment [10] and in [8].

On to `NC(=O)c1c(Cl)cccc1Cl`, for which the call in experiment [1], in experiment [2], in experiment [3], in [4], in experiment [9] and in experiment [6] was inactive. Further, in experiment [7], the result was inactive.

Consider `C=C(C)C(=O)OCCC(C)OC(=O)C(=C)C` (stereo not drawn), for which the compound was called inactive in [1], in [2], in experiment [3], in [4], in experiment [9] and in experiment [6]. The outcome in experiment [7] was inactive.

Consider `CN1CCc2cccc3c2[C@H]1Cc1ccc(O)c(O)c1-3`, for which the result in [1], in [3], in [4], in experiment [9] and in experiment [7] was inactive. The concentration at half-maximal activity (AC50) in [2] is 8.44 µM (active).

With `O=C1OCc2ccccc21`, the call in experiment [1], in experiment [2], in experiment [3], in [4], in experiment [5] and in experiment [7] was inactive. Also, in [10], the compound was called inactive.

(Values after PubChem BioAssay (EPA / NIEHS).)
